Data: PubChem BioAssay (NCI)
Compounds without any hit were thinned out: in the full panel of roughly 83,000, 20% have a hit.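 Percent growth is the endpoint: 0 to 100 indicates growth inhibition (40 means 60% inhibition), 0 means no net growth, and negative values indicate cell death.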 Activity calls are given as the source filed them. Rule for the calls: active = growth percent below 10; inactive = the rest.

Experiments:
Assay in all cases: NCI-60 one-dose screen, 48 h (100 = growth as untreated, 0 = no growth, -100 = all killed)
DU-145 prostate = conditions: 10 µM
K-562 leukemia = conditions: 10 µM
MALME-3M melanoma = conditions: 10 µM
MDA-MB-231 breast = conditions: 10 µM
RXF 393 renal = conditions: 10 µM
SF-268 CNS = conditions: 10 µM
SF-295 CNS = conditions: 10 µM
SF-539 CNS = conditions: 10 µM
UACC-257 melanoma = conditions: 10 µM
M14 melanoma = conditions: 10 µM
HCT-15 colon = conditions: 10 µM
HT29 colon = conditions: 10 µM
SNB-75 CNS = conditions: 10 µM
SNB-19 CNS = conditions: 10 µM
U251 CNS = conditions: 10 µM
PC-3 prostate = conditions: 10 µM
SK-MEL-5 melanoma = conditions: 10 µM
UACC-62 melanoma = conditions: 10 µM unless noted
LOX IMVI melanoma = conditions: 10 µM
SK-MEL-28 melanoma = conditions: 10 µM

Measured: growth

CCOC(=O)CSc1c([N+](=O)[O-])ncn1C
inactive: DU-145 prostate 105% | K-562 leukemia 109% | MALME-3M melanoma 80.4% | MDA-MB-231 breast 96.5% | RXF 393 renal 103% | SF-268 CNS 103% | SF-295 CNS 102% | SF-539 CNS 94.3% | UACC-257 melanoma 94.6% | M14 melanoma 94.1% | HCT-15 colon 93.7% | HT29 colon 104% | SNB-75 CNS 98.4% | SNB-19 CNS 99.6% | U251 CNS 97.9% | PC-3 prostate 106% | SK-MEL-5 melanoma 96.2% | UACC-62 melanoma 97.8% | LOX IMVI melanoma 97.7% | SK-MEL-28 melanoma 92.6%

O=c1cc(-c2ccccc2)nc2cc(-c3ccco3)[nH]n12
inactive: DU-145 prostate 115% | K-562 leukemia 42.8% | MALME-3M melanoma 84.2% | MDA-MB-231 breast 98.8% | RXF 393 renal 100% | SF-268 CNS 93.8% | SF-295 CNS 110% | SF-539 CNS 81.8% | UACC-257 melanoma 43.8% | M14 melanoma 77.8% | HCT-15 colon 67.8% | HT29 colon 102% | SNB-75 CNS 79.4% | SNB-19 CNS 95.8% | U251 CNS 90.5% | PC-3 prostate 78.7% | SK-MEL-5 melanoma 83.1% | UACC-62 melanoma 67.8% | LOX IMVI melanoma 86.1% | SK-MEL-28 melanoma 88.6%

O=C(CCl)N1CCN(C/C=C/c2ccccc2)CC1
inactive: DU-145 prostate 110% | K-562 leukemia 88.1% | MALME-3M melanoma 83% | MDA-MB-231 breast 100% | RXF 393 renal 86.4% | SF-268 CNS 87.7% | SF-295 CNS 105% | SF-539 CNS 104% | UACC-257 melanoma 85.8% | M14 melanoma 90.1% | HCT-15 colon 86.3% | HT29 colon 79.2% | SNB-75 CNS 92.6% | SNB-19 CNS 95.2% | U251 CNS 90.7% | PC-3 prostate 89% | SK-MEL-5 melanoma 86.6% | UACC-62 melanoma 76.6% | SK-MEL-28 melanoma 94.4%
active: LOX IMVI melanoma 2.58%

Nc1nc(N)c(N=Nc2ccc(C(=O)O)cc2)c(N)n1
inactive: DU-145 prostate 111% | K-562 leukemia 108% | MALME-3M melanoma 106% | MDA-MB-231 breast 107% | RXF 393 renal 113% | SF-268 CNS 107% | SF-295 CNS 104% | SF-539 CNS 101% | UACC-257 melanoma 30.9% | M14 melanoma 98.4% | HCT-15 colon 109% | HT29 colon 105% | SNB-75 CNS 103% | SNB-19 CNS 95.1% | U251 CNS 103% | PC-3 prostate 101% | SK-MEL-5 melanoma 100% | UACC-62 melanoma 94.4% | LOX IMVI melanoma 101% | SK-MEL-28 melanoma 103%

Cc1ccc(C(O)C2CC2)cc1 (stereo not given)
inactive: DU-145 prostate 113% | K-562 leukemia 98.6% | MALME-3M melanoma 101% | MDA-MB-231 breast 105% | RXF 393 renal 102% | SF-268 CNS 108% | SF-295 CNS 97% | SF-539 CNS 96.7% | UACC-257 melanoma 89.5% | M14 melanoma 109% | HCT-15 colon 97.7% | HT29 colon 104% | SNB-75 CNS 88.9% | SNB-19 CNS 96.7% | U251 CNS 100% | PC-3 prostate 94.5% | SK-MEL-5 melanoma 103% | UACC-62 melanoma 98.8% | LOX IMVI melanoma 100% | SK-MEL-28 melanoma 106%

CCCCC/C=N/Nc1nc(C)cc(=O)[nH]1
inactive: DU-145 prostate 114% | K-562 leukemia 105% | MALME-3M melanoma 103% | MDA-MB-231 breast 95.2% | RXF 393 renal 105% | SF-268 CNS 107% | SF-295 CNS 88.8% | SF-539 CNS 108% | UACC-257 melanoma 93.1% | M14 melanoma 106% | HCT-15 colon 116% | HT29 colon 105% | SNB-75 CNS 99.2% | SNB-19 CNS 108% | U251 CNS 96.6% | PC-3 prostate 88.7% | SK-MEL-5 melanoma 104% | UACC-62 melanoma 102% | LOX IMVI melanoma 94.3% | SK-MEL-28 melanoma 102%

CCCC(C)OCC(=O)O (stereo not given)
inactive: DU-145 prostate 106% | K-562 leukemia 112% | MALME-3M melanoma 90.7% | MDA-MB-231 breast 105% | RXF 393 renal 96.4% | SF-268 CNS 99.2% | SF-295 CNS 98.5% | SF-539 CNS 102% | UACC-257 melanoma 90.2% | M14 melanoma 106% | HCT-15 colon 104% | HT29 colon 109% | SNB-75 CNS 85.8% | SNB-19 CNS 100% | U251 CNS 93.5% | PC-3 prostate 98.4% | SK-MEL-5 melanoma 99.8% | UACC-62 melanoma 110% | LOX IMVI melanoma 99.1% | SK-MEL-28 melanoma 97.9%

O=C(O)c1cccc([N+](=O)[O-])c1
inactive: DU-145 prostate 104% | K-562 leukemia 96% | MALME-3M melanoma 105% | MDA-MB-231 breast 102% | RXF 393 renal 117% | SF-268 CNS 100% | SF-295 CNS 94.9% | SF-539 CNS 103% | UACC-257 melanoma 107% | M14 melanoma 104% | HCT-15 colon 108% | HT29 colon 111% | SNB-75 CNS 94.3% | SNB-19 CNS 106% | U251 CNS 95.7% | PC-3 prostate 93.1% | SK-MEL-5 melanoma 107% | UACC-62 melanoma 101% | LOX IMVI melanoma 99.2% | SK-MEL-28 melanoma 112%
